Measured values published in the supplement of paper PMC8975748.
Structures can show the parent of a compound that is named as a salt. ± gives the standard deviation of the averaged measurements.

Columns and labels:
[1] = system: Saccharomyces cerevisiae BY4741 SeMeCo community; experiment: mean cell size (pixel area) (pixels); higher = larger cells; conditions: 10 µM; 24 h; SM minimal medium
In short: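 Mean cell pixel area per well was measured in a four-plasmid fluorescent community of Saccharomyces cerevisiae BY4741, where every plasmid complements one auxotrophy and carries a fluorescent marker. Cells from an overnight preculture at OD600 = 1.0 were diluted to OD600 = 0.3 and dispensed at 70 µl into 384-well plates acoustically predosed with drug to a final 10 µM in SM medium. Incubation lasted 24 h, followed by paraformaldehyde fixation, automated confocal imaging and analysis in Harmony. Reported figures are averaged over 3 replicates. Same SeMeCo high-content imaging drug screen: Selleck FDA-approved drugs at 10 µM, 24 h in SM medium, 384-well plates, 3 replicates.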

[2] = system: Saccharomyces cerevisiae BY4741 SeMeCo community; experiment: z-score of prototroph abundance vs DMSO median; higher = larger share of this subpopulation than in DMSO controls; conditions: 10 µM; 24 h; SM minimal medium; subpopulation (auxotrophy): Prototroph
In short: (§1)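 Cells of a Saccharomyces cerevisiae BY4741 community, carrying four plasmids that each restored one auxotrophy and encoded a distinct fluorescent protein, were pre-grown overnight to OD600 1.0 and diluted to 0.3. A 70 µl volume was added to 384-well plates acoustically predosed with library drugs (10 µM final) and grown 24 h in minimal SM medium. After paraformaldehyde fixation, automated confocal microscopy was used, with single-auxotroph fluorescent strains for thresholds and autofluorescence correction. The abundance of each subpopulation was scored as a z-score against the vehicle-well median.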

[3] = system: Saccharomyces cerevisiae BY4741 SeMeCo community; experiment: z-score of subpopulation abundance vs DMSO median, subpopulation auxotrophic for M; higher = larger share of this subpopulation than in DMSO controls; conditions: 10 µM; 24 h; SM minimal medium; subpopulation (auxotrophy): M
In short: as §1

[4] = system: Saccharomyces cerevisiae BY4741 SeMeCo community; experiment: z-score of subpopulation abundance vs DMSO median, subpopulation auxotrophic for L; higher = larger share of this subpopulation than in DMSO controls; conditions: 10 µM; 24 h; SM minimal medium; subpopulation (auxotrophy): L
In short: as §1

[5] = system: Saccharomyces cerevisiae BY4741 SeMeCo community; experiment: z-score of subpopulation abundance vs DMSO median, subpopulation auxotrophic for U; higher = larger share of this subpopulation than in DMSO controls; conditions: 10 µM; 24 h; SM minimal medium; subpopulation (auxotrophy): U
In short: as §1

[6] = system: Saccharomyces cerevisiae BY4741 SeMeCo community; experiment: z-score of subpopulation abundance vs DMSO median, subpopulation auxotrophic for H; higher = larger share of this subpopulation than in DMSO controls; conditions: 10 µM; 24 h; SM minimal medium; subpopulation (auxotrophy): H
In short: as §1

[7] = system: Saccharomyces cerevisiae BY4741 SeMeCo community; experiment: z-score of subpopulation abundance vs DMSO median, subpopulation auxotrophic for LU; higher = larger share of this subpopulation than in DMSO controls; conditions: 10 µM; 24 h; SM minimal medium; subpopulation (auxotrophy): LU
In short: as §1

[8] = system: Saccharomyces cerevisiae BY4741 SeMeCo community; experiment: z-score of subpopulation abundance vs DMSO median, subpopulation auxotrophic for LM; higher = larger share of this subpopulation than in DMSO controls; conditions: 10 µM; 24 h; SM minimal medium; subpopulation (auxotrophy): LM
In short: as §1

[9] = system: Saccharomyces cerevisiae BY4741 SeMeCo community; experiment: z-score of subpopulation abundance vs DMSO median, subpopulation auxotrophic for HM; higher = larger share of this subpopulation than in DMSO controls; conditions: 10 µM; 24 h; SM minimal medium; subpopulation (auxotrophy): HM
In short: as §1

[10] = system: Saccharomyces cerevisiae BY4741 SeMeCo community; experiment: z-score of subpopulation abundance vs DMSO median, subpopulation auxotrophic for HU; higher = larger share of this subpopulation than in DMSO controls; conditions: 10 µM; 24 h; SM minimal medium; subpopulation (auxotrophy): HU
In short: as §1

[11] = system: Saccharomyces cerevisiae BY4741 SeMeCo community; experiment: z-score of subpopulation abundance vs DMSO median, subpopulation auxotrophic for UM; higher = larger share of this subpopulation than in DMSO controls; conditions: 10 µM; 24 h; SM minimal medium; subpopulation (auxotrophy): UM
In short: as §1

[12] = system: Saccharomyces cerevisiae BY4741 SeMeCo community; experiment: z-score of subpopulation abundance vs DMSO median, subpopulation auxotrophic for HL; higher = larger share of this subpopulation than in DMSO controls; conditions: 10 µM; 24 h; SM minimal medium; subpopulation (auxotrophy): HL
In short: as §1

[13] = system: Saccharomyces cerevisiae BY4741 SeMeCo community; experiment: z-score of subpopulation abundance vs DMSO median, subpopulation auxotrophic for HLU; higher = larger share of this subpopulation than in DMSO controls; conditions: 10 µM; 24 h; SM minimal medium; subpopulation (auxotrophy): HLU
In short: as §1

[14] = system: Saccharomyces cerevisiae BY4741 SeMeCo community; experiment: z-score of subpopulation abundance vs DMSO median, subpopulation auxotrophic for HLM; higher = larger share of this subpopulation than in DMSO controls; conditions: 10 µM; 24 h; SM minimal medium; subpopulation (auxotrophy): HLM
In short: as §1

[15] = system: Saccharomyces cerevisiae BY4741 SeMeCo community; experiment: z-score of subpopulation abundance vs DMSO median, subpopulation auxotrophic for HUM; higher = larger share of this subpopulation than in DMSO controls; conditions: 10 µM; 24 h; SM minimal medium; subpopulation (auxotrophy): HUM
In short: as §1

[16] = system: Saccharomyces cerevisiae BY4741 SeMeCo community; experiment: z-score of subpopulation abundance vs DMSO median, subpopulation auxotrophic for LUM; higher = larger share of this subpopulation than in DMSO controls; conditions: 10 µM; 24 h; SM minimal medium; subpopulation (auxotrophy): LUM
In short: as §1

[17] = system: Saccharomyces cerevisiae BY4741 SeMeCo community; experiment: z-score of subpopulation abundance vs DMSO median, subpopulation auxotrophic for HLUM; higher = larger share of this subpopulation than in DMSO controls; conditions: 10 µM; 24 h; SM minimal medium; subpopulation (auxotrophy): HLUM
In short: as §1

| Structure (SMILES) | mean cell size [1] | z-score of prototroph abundance [2] | z-score of subpopulation abundance [3] | z-score of subpopulation abundance [4] | z-score of subpopulation abundance [5] | z-score of subpopulation abundance [6] | z-score of subpopulation abundance [7] | z-score of subpopulation abundance [8] | z-score of subpopulation abundance [9] | z-score of subpopulation abundance [10] | z-score of subpopulation abundance [11] | z-score of subpopulation abundance [12] | z-score of subpopulation abundance [13] | z-score of subpopulation abundance [14] | z-score of subpopulation abundance [15] | z-score of subpopulation abundance [16] | z-score of subpopulation abundance [17] |
| --- | --- | --- | --- | --- | --- | --- | --- | --- | --- | --- | --- | --- | --- | --- | --- | --- | --- |
| NS(=O)(=O)Cc1noc2ccccc12 [Zonisamide] | 12.4 ± 0.24 | -0.82 | 0.41 | 1.91 | -0.42 | 0.46 | 0.73 | 1.13 | 0.69 | -0.35 | -0.04 | 0.85 | 1.02 | 1.38 | 0.45 | 1.7 | 1.75 |
| O=C1CN(/N=C/c2ccc(-c3ccc([N+](=O)[O-])cc3)o2)C(=O)N1 [Dantrolene sodium hemiheptahydrate] | 12.7 ± 0.17 | 1 | 3.93 | 1.44 | -4.45 | 2.07 | -1.88 | 1.95 | 1.38 | -2.96 | -3.9 | 1.61 | -1.02 | 2.77 | -1.65 | -1.33 | 0.57 |
| COC(=O)Nc1nc2cc([S+]([O-])c3ccccc3)ccc2[nH]1 (centres undefined) [Oxfendazole] | 12.59 ± 0.1 | 0.13 | 0.39 | -1.92 | 1.29 |  | 0.48 | -1.48 | -0.28 | 0.76 | 0.53 | 0 | -0.7 | -0.75 | 0.73 | -0.67 | -1.07 |
| CC(C[N+](C)(C)C)OC(N)=O (centres undefined) [Bethanechol chloride] | 12.5 ± 0.12 | -0.22 | -0.79 | 0.42 | 0.7 | 0.23 | 0.8 | -0.56 | 0.07 | 0.89 | -0.21 | -0.24 | 1.45 | 0.1 | -0.33 | -0.42 | -0.3 |
| CN1CCN(CC(=O)N2c3ccccc3C(=O)Nc3cccnc32)CC1 [Pirenzepine dihydrochloride] | 11.97 ± 0.054 | 0.72 | -0.96 | -0.62 | -0.46 | 0.01 | -0.44 | -0.32 | -0.85 | -0.67 | -0.76 | -0.63 | -0.21 | -0.87 | -0.75 | -1.37 | -0.89 |
| OC(CCN1CCCCC1)(c1ccccc1)C1CCCCC1 (centres undefined) [Trihexyphenidyl hydrochloride] | 12.5 ± 0.24 | -0.03 | 0.49 | 0.5 | 0.45 | -0.13 | 1.04 | -0.29 | -0.75 | -0.18 | 0.41 | -0.03 | -0.09 | 0.68 | -0.31 | 0.73 | -0.13 |
| CC(=O)NS(=O)(=O)c1ccc(N)cc1 [Sulfacetamide Sodium] | 12.4 ± 0.26 | -0.69 | 0.42 | -0.02 | 0.86 |  | 0.61 | -0.08 | 0.1 | -0.34 | 0.35 | 0.22 | -0.24 | -0.1 | 0.62 | 0.63 | 0.37 |
| NC12CC3CC(CC(C3)C1)C2 [Amantadine HCl] | 12.6 ± 0.17 | 0.23 | 0.52 | -0.67 | 0.19 |  | -0.18 | -0.26 | -0.31 | -0.11 | -0.27 | -0.19 | -0.31 | -0.47 | -0.08 | -0.72 | -0.01 |
| CC[C@H](c1ccc(O)cc1)[C@@H](CC)c1ccc(O)cc1 [Hexestrol] | 12.7 ± 0.21 | 1.27 | 0.45 | -0.78 | -0.6 | -0.31 | -1.49 | -0.2 | -0.94 | -0.58 | -0.86 | -0.81 | -0.58 | -0.94 | -0.88 | -1.39 | -1.21 |
| Nc1ccc2cc3ccc(N)cc3nc2c1 [Proflavine Hemisulfate] | 12.06 ± 0.0063 | 5.49 | 6.69 | -8.37 | -8.08 | 5.37 | -9.25 | -5.03 | 6.84 | -6.91 | -8.07 | -4.25 | -4.5 | -2.37 | -4.39 | -5.16 | -2.15 |
| C[C@@H](O)[C@H]1C(=O)N2C(C(=O)[O-])=C(SC3Cn4cnc[n+]4C3)[C@H](C)[C@H]12 (some centres undefined) [Biapenem] | 12.11 ± 0.1 | 0.75 | 1.3 | -0.66 | -0.12 | -0.04 | -1.32 | -0.22 | 0.51 | -0.36 | -0.17 | -0.48 | -1.25 | -0.52 | -0.24 | -0.49 | -0.81 |
| CO/N=C(\C(=O)N[C@@H]1C(=O)N2C(C(=O)O)=C(CSc3nnnn3C)CS[C@H]12)c1csc(N)n1 [Cefmenoxime hydrochloride] | 12.5 ± 0.38 | -0.33 | 0.36 | -0.06 | -0.34 | 0.02 | 0.37 | 0.27 | 0.28 | -0.46 | 0.4 | -0.51 | -0.51 | -0.86 | -0.02 | -0.46 | -0.52 |
| CCC(C)(Oc1ccc(C2(c3ccc(OC(C)(CC)C(=O)O)cc3)CCCCC2)cc1)C(=O)O (centres undefined) [Clinofibrate] | 13.24 ± 0.13 | 0.14 | 0.41 | -2.3 | 0.34 | 1.7 | -0.18 | -1.21 | -0.03 | 0.11 | -2.08 | -0.48 | 0.73 | 2.85 | -0.82 | -1.09 | 0.45 |
| CN1CCc2cc3c(cc2C(=O)Cc2ccc4c(c2C1)OCO4)OCO3 [Protopine] | 12.2 ± 0.13 | -0.56 | -0.25 | 1.72 | -0.67 | 0.05 | 1.45 | 1.78 | -0.3 | -0.45 |  | 1.17 | 0.88 | 0.14 | 0.19 | 1.38 | 0.9 |
